Compounds with a hit are over-represented: about 8.1% of the library has one in this group of screens.
ELG1 DNA repair: qHTS screen for small molecules that inhibit ELG1-dependent DNA repair in human embryonic kidney (HEK293T) cells expressing luciferase-tagged ELG1. HEK293T ELG1-luciferase reporter, luminescence, 16 h; DNA damage induced by 5-fluorouridine. Potency, µM (top dose mostly 46.1 µM), inactives show at the highest dose activity change, negative = inhibition, actives largely listed as inhibitors. hit rate 2.3% among 330,000; also: % is scaled to controls: 0 for no effect and ±100 for the full control effect; nearly all actives have a fitted effect of over 55% in size
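Quantitative HTS, concentration-response format. 2,000 cells/well co-treated with 5-fluorouridine and compound, 16 hr in 5% CO2 at 37 °C; ONE-Glo luminescence read after 30 min.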
SW480 rereplic: A quantitative high throughput screen for small molecules that induce DNA re-replication in SW480 colon adenocarcinoma cells | SW480 DNA re-replication, Hoechst DNA content imaging, 48 h | Potency, µM (series often up to 46.1 µM), inactives show at the top dose re-replication activation, usual class: activators | hit rate 1.8% among 340,000; also: % of control where 0% means no effect; nearly all actives have a fitted effect of over 55% in size
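Readout is total intensity of Hoechst-stained nuclei, excited at 405 nm and collected at 500-530 nm. Compound treatment lasted 48 hr at 37 C in 5% CO2 before staining.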
KB-V1 MDR tox: qHTS assay for MDR1-selective chemotherapeutics: Primary screen using the drug-selected MDR subline cells KB-V1; KB-V1 MDR cells viability, CellTiter-Glo, 72 h; Potency, µM (doses to about 46.1 µM), actives largely listed as cytotoxic; hit rate 3.4% among 400,000; AID 1347076, 2019; also: % is scaled to controls: 0 for no effect and ±100 for the full control effect; nearly all actives have a fitted effect of over 60% in size
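Cytotoxicity toward P-gp-expressing KB-V1 cells was determined as loss of CellTiter-Glo luminescence after 72 h at 37 degrees C. Compounds were tested in quantitative HTS format across a concentration range, with curves fitted to normalized data.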
KB-3-1 tox: qHTS assay for MDR1-selective chemotherapeutics: Primary screen using the parental adenocarcinoma cell KB-3-1; AID 1347075, 2019; KB-3-1 viability, CellTiter-Glo ATP luminescence, 72 h; hit rate 1.4% among 400,000; Potency, µM (doses to about 46.1 µM), usual class: cytotoxic; also: % is scaled to controls: 0 for no effect and ±100 for the full control effect; nearly all actives have a fitted effect of over 60% in size
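Viability of parental KB-3-1 cells, measured by CellTiter-Glo luminescence, followed a 72 h incubation at 37 °C with pinned compounds in phenol-red-free DMEM containing 10% FBS.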
MCF10A rereplic: A quantitative high throughput screen for small molecules that induce DNA re-replication in MCF 10a normal breast cells; AID 624296, 2012; hit rate 2.9% among 350,000; Potency, µM (titrated, usually from 46.1 µM), without a hit: top-dose activity, positive = re-replication, most hits filed as activators; MCF 10A DNA re-replication, Hoechst nuclear intensity, 48 h; also: % of control where 0% means no effect; nearly all actives have a fitted effect of over 50% in size
* = called active by the depositor; i = inactive; ? = inconclusive; nt = no result given. Calls follow the shape of the dose curve; as a rule, active = well fitted curve in the direction sought with a large enough effect; inconclusive = small, poorly fitted or top-dose-only effect, or another doubt; inactive = no such curve, though single readings can be large; an effect the other way counts as inactive or inconclusive. Potency is read from the fitted curve at half-maximal effect.

SMILES	ELG1 DNA repair	SW480 rereplic	KB-V1 MDR tox	KB-3-1 tox	MCF10A rereplic
COc1ccc(C(=O)COC(=O)CCS(=O)(=O)c2ccc(C)cc2)c(OC)c1	-1%	0%	i	i	0%
Cc1ccc(S(=O)(=O)N2Cc3ccccc3CC2C(N)=O)cc1 (stereo unspecified)	nt	nt	i	i	nt
CCN(CC)C(=O)C1=C(C)N(Cc2ccccc2)C(=O)C(CC(=O)NC2CC2)C1 (stereo unspecified)	nt	nt	i	i	nt
CN(C)c1ccc(/C=C/c2ccnc3ccc(I)cc23)cc1	nt	nt	i	?	nt
Cc1onc(-c2ccccc2)c1C(=O)Nc1ccc(Cl)c(S(=O)(=O)N2CCOCC2)c1	-26%	-5%	i	i	0%
Cc1cccn2cc(COc3cccc([N+](=O)[O-])c3)nc12	?	-15%	i	i	4%
CCN(CC)c1nc(Oc2ccc(C(=O)NN)cc2)nc(Oc2ccc(C(=O)NN)cc2)n1	6%	2%	i	i	1%
CC(C)Cc1cc(C(=O)N2N=C(C(F)F)CC2(O)C(F)F)c2ccccc2n1 (stereo unspecified)	?	0%	i	i	?
CC1CCCCN1S(=O)(=O)c1ccc(C(=O)Nc2nnc(-c3ccco3)o2)cc1 (stereo unspecified)	?	?	5.8µM*	?	21%
COc1cc(OC)c2c(-c3cccc(-c4ccoc4)c3)cc(=O)oc2c1	?	?	i	i	7.3µM*
C[C@H]1CN([C@@H](C)CO)C(=O)c2cc(NC(=O)C3CCCCC3)ccc2O[C@H]1CN(C)S(=O)(=O)c1ccccc1	?	?	i	i	?
COc1ccc2nc(-c3ccc(Cl)cc3)cc(C(=O)O)c2c1	?	-4%	i	i	4%
CN1C(=O)[C@H]2[C@@H](c3ccc(C(F)(F)F)cc3)N[C@]3(CCCN(Cc4ccco4)C3=O)[C@H]2C1=O	nt	nt	?	i	nt
Cc1cc(C(=O)CSc2nnc(N)s2)c(C)n1Cc1cccs1	?	-70%	23µM*	?	16%
O=C(Nc1cccc(OC(F)(F)F)c1)c1cccc2c(-c3cccnc3)coc12	nt	nt	i	i	nt
COc1ccc2c(c1)OC[C@H]1[C@H]2N2C(=O)c3cc(OC)c(OC)cc3NC(=O)[C@@]2(C)[C@H]1c1ccccc1	?	21µM*	?	i	18µM*
COc1ccc(OC)c(C(C)NC(=O)C(C)n2cc([N+](=O)[O-])cn2)c1 (stereo unspecified)	16%	0%	i	i	-4%
Cc1nc2ccccc2c2oc(C(=O)N3CCc4ccccc4C3)cc12	26µM*	-2%	i	i	5%
CC(C(=O)Nc1ccc2c(c1)OCO2)N(C)CC(=O)Nc1ccc(Cl)cc1 (stereo unspecified)	nt	-5%	23µM*	i	-5%
COc1ccccc1C(=O)COC(=O)c1cc([N+](=O)[O-])ccc1N1CCOCC1	?	11%	?	i	2%
Cc1cccn2c(=O)c3cc(C(=O)NCCN4CCOCC4)n(Cc4ccccc4)c3nc12	-6%	nt	nt	nt	nt
COc1ccc(C(=O)c2c(N)c(C(=O)Nc3ccccc3Cl)c3ccccn23)cc1	nt	nt	i	i	nt
CCC(=O)NCCCNc1nc2c(C)cccc2cc1C#N	-2%	?	?	i	-1%
CN1CCc2c(sc3nc(SCC(N)=O)n(-c4ccccc4)c(=O)c23)C1	-24%	2%	i	i	16%
Fc1ccc(-c2cc(-c3ccccc3)nc(-n3cccn3)n2)cc1	?	3%	i	i	18µM*
SMILES	ELG1 DNA repair	SW480 rereplic	KB-V1 MDR tox	KB-3-1 tox	MCF10A rereplic
CCN(CC)S(=O)(=O)c1ccc(C(=O)N2CC(=O)Nc3ccc(F)cc3C2c2ccccc2)cc1 (stereo unspecified)	nt	nt	i	i	nt
O=C(CSc1nnc(-c2ccccc2)n1-c1ccccc1)c1cccs1	-23%	0%	21µM*	i	?
O=C(NCCN1C(=O)S/C(=C\c2cccc(Cl)c2Cl)C1=O)C1=COCCO1	-4%	?	15µM*	21µM*	2.6µM*
C=CCNC(=S)N/N=C/c1ccc(-c2ccc(OC)cc2)o1	?	?	7.3µM*	?	21µM*
CC(C)(C)c1nc2ccccc2c2nnc(SCC(=O)NCc3ccco3)n12	?	1%	5.2µM*	i	-9%
CC(=O)C1(O)Cc2c(O)c3c(c(O)c2C(OC2CC(N)C(O)C(C)O2)C1)C(=O)c1c(O)cccc1C3=O (stereo unspecified)	nt	?	?	0.58µM*	2%
Cc1cccc(N(CC(=O)NCc2ccccc2)C(=O)Cn2nnc(-c3ccc(C)o3)n2)c1	-12%	1%	2.9µM*	i	-6%
CC(C)CNc1ncnc2c1ncn2[C@H]1CN(Cc2ccco2)C[C@@H](CO)O1	nt	nt	i	i	nt
Cc1cc(C(F)F)n2nc(C(=O)Nc3sc4c(c3C(N)=O)CCC4)nc2n1	?	1%	i	i	-2%
Cc1cc(NC(=O)CSc2cc(Cl)ccc2Cl)n(-c2ccccc2)n1	26µM*	3%	i	i	8%
CN(c1ccc(/C=C/c2ccccc2)cc1)P1(=O)NCCCO1 (stereo unspecified)	nt	nt	i	i	nt
Cc1ccc(-n2nc(C)c(NC(=O)CCl)c2C)cc1C	?	?	16µM*	9.2µM*	12%
O=C(N/N=C/C(Cl)=C/c1ccc([N+](=O)[O-])cc1)C(=O)Nc1ccccc1C(=O)O	14%	25%	2.1µM*	7.3µM*	5%
Cc1cc(N2CCCC2=O)cc(C)c1S(=O)(=O)NCCOc1ccc(C(C)(C)C)cc1	21µM*	17%	?	?	?
COc1ccccc1/C=C1\CCC(C2CCCC2)C1=O (stereo unspecified)	?	-2%	i	i	18µM*
C[C@H](NC(=O)C[C@@H]1CC[C@H]2[C@@H](COC[C@H](O)CN2Cc2ccc(C(F)(F)F)cc2)O1)c1ccccc1	nt	nt	?	i	nt
Cc1nn(CC(=O)Nc2cc(F)ccc2F)c(=O)c2cccn12	nt	nt	i	i	nt
COCn1c(=O)c2c(nc(SC3=NCCS3)n2Cc2ccccc2C)n(COC)c1=O	18µM*	25%	?	i	21%
COc1ccc(C(=O)Nc2ccc(NS(=O)(=O)c3ccccc3)cc2)cc1OC	18µM*	-1%	i	i	14%
COc1ccc(C(=O)C(OC(=O)c2ccccc2)c2ccccc2)cc1 (stereo unspecified)	?	9%	13µM*	i	6%
CC(=O)Nc1ccc(S(=O)(=O)NCC(=O)Nc2ccc3c(c2)OCO3)cc1	1%	1%	i	i	0%
O=C(NCCC1=CCCCC1)C1CCC(CNc2nc(=S)[nH]c3ccccc23)CC1 (stereo unspecified)	?	10%	21µM*	?	26µM*

Source: PubChem
